Source: PubChem BioAssay (several laboratories)
Rpn11 inh = inhibitors of human proteasome Rpn11. O00487. human 26S proteasome, Ub4-pepOG fluorescence polarization; 20S core pre-blocked with epoxomicin. calls only at 20 µM. 0.59% of 360,000 active. AID 588493;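 active = inhibition at 20 µM, scaled to each plate's controls, above about 33%, limit read from the data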
Target sequence (O00487 whole entry, looked up): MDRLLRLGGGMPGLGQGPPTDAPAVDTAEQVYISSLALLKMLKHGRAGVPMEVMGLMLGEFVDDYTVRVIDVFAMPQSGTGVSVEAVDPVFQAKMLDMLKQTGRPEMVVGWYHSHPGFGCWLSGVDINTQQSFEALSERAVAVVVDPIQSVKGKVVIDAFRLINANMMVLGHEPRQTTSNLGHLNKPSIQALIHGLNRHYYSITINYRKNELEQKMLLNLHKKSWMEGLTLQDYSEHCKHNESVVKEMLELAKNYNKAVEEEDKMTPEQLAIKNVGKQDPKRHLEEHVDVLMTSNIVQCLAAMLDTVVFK
Neddylation inh = blocks human cullin neddylation. P61081+Q13564. TR-FRET cullin neddylation, biochemical. inhibition, % at 25 µM. 0.58% of 360,000 active. AID 651699; in the data active = inhibition above about 36%
PKA-R2B act = PKA-R2B complex activation; P22694+P31323; PKA-R2B holoenzyme dissociation, Cy5-IP20 fluorescence polarization; R2B truncated from residue 108, S112A mutant; 0% DMSO only, 100% 113 µM cGMP; activation, % at 11.4 µM; 0.079% of 340,000 active; AID 504700;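 active = activation above a cutoff set at the mean over all compounds plus 3 SD, cut at about 18% in these data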;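 also: higher means more holoenzyme dissociation and a rise in polarization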
PKA-R1A activ = activates the PKA-R1A holoenzyme complex | 0.083% of 340,000 active | P00514+P68181 | activation, % at 11.4 µM | PKA-R1A dissociation, Cy5-IP20 fluorescence polarization; scaled: DMSO 0%, 113 µM cGMP 100%;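 active = percent activation above the mean of all tested compounds plus 3 SD, cut at about 19% in these data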;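 also: higher means more PKAc released from R1A so a rise in polarization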
Neddyl inh conf = cullin neddylation inhibition, confirmation. TR-FRET cullin neddylation biochemical assay. calls only at 25 µM. 13% of 1,800 active. shares compounds with Neddylation inh. AID 652217; in the data active = inhibition above about 40%;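 also: neddylation substrate is the cullin 1 ring ligase complex with SKP2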
* = called active by the depositor; i = inactive; · = no result given; + = active, no number. Only some compounds are listed: those with a hit (about 1.3% of all), similar ones and a draw of the others.

SMILES	Rpn11 inh	Neddylation inh	PKA-R2B act	PKA-R1A activ	Neddyl inh conf
COc1ccc(C(=O)Nc2ccc(NC(=O)C3CC3)nc2)cc1	i	4.6	0.0	-3.8	·
Oc1cccc(Nc2ncnc3c2oc2ccccc23)c1	i	47.6*	-2.8	-7.0	·
Cc1cccc(-n2c(=O)c3ccccc3n3c(=S)[nH]nc23)c1C	i	-1.6	-2.6	-3.6	·
CC[C@]1(C(=O)OC)[C@H]2C(=O)N(C)C(=O)[C@H]2[C@H]2CN=C(SCc3ccc(OC)cc3)N21	i	2.1	-4.4	-4.6	·
O=c1ccc2ccc(OCc3nnc(-c4ccccc4Br)o3)cc2o1	i	9.4	-12.9	6.7	·
O=C(N/N=C/c1cn(-c2ccccc2)nc1-c1cccs1)c1ccncc1	i	43.6*	-5.7	-8.5	·
CCOc1ccccc1/C=C(\C#N)C(=O)NC1CC1	i	2.0	·	·	·
CC[C@@H]1Cc2[nH][nH]c(=O)c2[C@H](c2ccc(Cl)cc2)O1	·	-3.8	·	·	·
CC(C)CN(CC(C)C)c1nc(N)c(C#N)c(CC#N)c1C#N	i	37.7*	-3.3	-10.5	·
FC(F)C(F)(F)Oc1cccc(Nc2nccn3c(-c4cccc5ccccc45)cnc23)c1	i	47.0*	·	·	i
O=c1[nH]c(-c2ccc(F)cc2)nc2c1sc(=S)n2-c1ccccc1	i	-4.4	-2.9	4.9	·
CN(C)C(=O)COC(=O)/C=C/c1cn(-c2ccccc2)nc1-c1cccs1	i	41.2*	-2.0	-6.2	·
CCN(CC)S(=O)(=O)c1ccc(Cl)c(NC(=O)COC(=O)/C=C/c2ccc(O)c(OC)c2)c1	i	39.7*	10.4	2.9	i
O=C(NCC1CCCO1)c1cccc(S(=O)(=O)N(Cc2ccccc2)c2ccccc2)c1 (stereo not drawn)	i	3.6	-1.4	-8.0	·
CC[C@@H]1[C@H]2CCCC(=O)N3CC[C@@H](C[C@@H]1Nc1ccccc1)[C@@H]23	i	3.9	1.0	0.4	·
N#Cc1c(-c2ccccc2)cc(C2CC2)nc1N	i	·	-5.2	-1.6	·
CCOc1ccccc1C(=O)Nc1cc2c(cc1N1CCCC1)n(CC)c(=O)n2CC	i	46.5*	0.4	2.0	i
Cc1nc2scc(C)n2c(=O)c1S(=O)(=O)NCc1ccccc1Cl	i	41.3*	5.3	-1.2	i
O=C(NCc1ccccc1Cl)c1cnn2cccnc12	i	39.4*	-9.3	-5.8	i
C(=C\c1nnc(-c2cccs2)o1)/c1ccccc1	i	47.8*	-6.7	-5.8	i
Nc1nnc(N)c2ccccc12	i	39.5*	-14.3	-3.5	i
O=C(NC1CCCCC1)C(c1ccc(C(F)(F)F)cc1)n1c(=O)c(-c2ccccc2)nc2ccccc21 (stereo not drawn)	·	41.2*	·	·	i
c1ccc2[nH]c(NCCCN3CCOCC3)nc2c1	i	-1.7	7.2	2.9	·
CCCCOc1ccc(C(=O)N2CCN(c3ccc(N4CCOCC4)nn3)CC2)cc1	i	63.1*	-3.1	-10.0	·
Cc1ccc(S(=O)(=O)c2n[nH]n3c2nc(=O)c2ccccc23)cc1	i	40.0*	-7.3	-0.8	i
SMILES	Rpn11 inh	Neddylation inh	PKA-R2B act	PKA-R1A activ	Neddyl inh conf
OCCCN=C1CCCc2c1[nH]c1ccc(Cl)cc21	i	39.7*	0.7	2.1	i
CCOC(=O)c1n[nH]n2c1nc(=O)c1ccccc12	i	·	3.1	-8.5	·
CN(C)c1cccc(C(=O)OCC(=O)N2CCc3ccccc3C2)c1	i	42.0*	7.7	8.3	i
Cc1ccc(C(=O)OCC(=O)c2ccccc2)cc1	i	-11.9	0.1	0.6	·
COc1ccc(-c2cc(NCc3ccccn3)n3ncnc3n2)cc1	i	37.4*	-5.5	-8.3	i
N=c1oc2ccc3ccccc3c2cc1C(N)=S	i	·	0.2	-2.4	·
CC(C)(C)C(C(=O)n1cccc1C#N)c1ccccc1 (stereo not drawn)	i	-17.7	-9.9	-1.2	·
CCn1cc(C(=O)N[C@H](C(=O)NCCCO)C(C)C)c(=O)c2cc3c(cc21)OCO3	i	10.8	-3.4	0.5	·
c1ccc2c(-c3cncc4ccccc34)cncc2c1	i	16.5	3.5	12.6	·
COc1ccc(C(C)=O)cc1CSc1nc2ccccc2c(=O)n1-c1ccccc1	i	i	-3.6	2.2	·
O=C1NC(c2ccccc2)=C(c2ccc3ccccc3n2)C(c2ccccc2)N1 (stereo not drawn)	i	43.9*	1.8	4.8	i
Cc1nc(NC(=O)c2ccccc2)sc1-c1csc(NCc2ccco2)n1	+	-5.6	0.1	-3.7	·
NC(=O)c1nsc(C(=O)N(CCc2ccccc2)C(C(=O)NC2CCCC2)c2ccco2)c1N (stereo not drawn)	i	50.4*	-11.0	-0.3	i
CC1=C(C(=O)c2ccccc2)C(c2ccc(O)cc2)NC(=S)N1 (stereo not drawn)	i	0.3	7.6	-2.7	·
COC1=CC(C)C2CC3OC(O)CC4C(C)=C(OC)C(=O)C(C2(C)C1=O)C34C (stereo not drawn)	i	-5.0	·	·	·
Cc1nc(Nc2cccc(C(C)O)c2)c2nnn(Cc3ccccc3F)c2n1 (stereo not drawn)	i	40.0*	5.4	-7.6	i
CC(C)(C)NC(=O)C(c1ccc(C(F)(F)F)cc1)n1c(=O)c(-c2ccccc2)nc2ccccc21 (stereo not drawn)	·	31.2	·	·	·
Nc1cc(S(=O)(=O)O)cc2ccc(S(=O)(=O)O)cc12	i	44.3*	-1.6	0.0	·
O=c1c(-c2cccnc2)nc2ccccc2n1C(c1ccccn1)c1nc2ccccc2[nH]1 (stereo not drawn)	·	47.1*	·	·	i
COc1ccc(-c2nc3c(n2O)CCC/C3=N\O)cc1	i	45.1*	5.9	-1.9	i
Cc1cc(=O)oc2cc(OCC(=O)NC3(C#N)CCCCC3)c(Cl)cc12	i	40.1*	7.5	3.5	i
C=CCSc1nc(N)c2c3c(sc2n1)CN(C)CC3	i	15.6	3.4	-6.1	·
O=C(N/N=C/c1nn(-c2ccccc2)cc1-c1ccccc1)c1ccncc1	i	39.3*	11.6	-1.5	i
COCCNC(=O)C(=O)N/N=C/c1ccccc1C(F)(F)F	i	-1.0	-13.0	-3.3	·
CC(C)c1nc2oc3c(=O)[nH]cnc3c2c2c1CCC2	i	41.1*	-11.3	-12.4	i
COC(=O)/C=c1/s/c(=C(\C#N)C(=O)NCc2ccco2)n(-c2ccccc2)c1=O	i	-6.4	7.2	1.2	·
